For some of these results: Measured potencies and affinities stand elsewhere.

What all share (set-up): scale not given: direction of the effect not stated beside the values
The target of assay [1] is Protein translocase subunit SecA (Escherichia coli (strain K12)) (UniProt P10408). The assay is described as follows: Assay to Identify E. coli SecA ATPase Inhibitors. Particulars: 30 µM. Format: functional.
In assay [2] the target is T1, Ubiquitin-activating enzyme e1, putative (Leishmania donovani (strain BPK282A1)) (UniProt E9BSI1).
T1 sequence (whole entry): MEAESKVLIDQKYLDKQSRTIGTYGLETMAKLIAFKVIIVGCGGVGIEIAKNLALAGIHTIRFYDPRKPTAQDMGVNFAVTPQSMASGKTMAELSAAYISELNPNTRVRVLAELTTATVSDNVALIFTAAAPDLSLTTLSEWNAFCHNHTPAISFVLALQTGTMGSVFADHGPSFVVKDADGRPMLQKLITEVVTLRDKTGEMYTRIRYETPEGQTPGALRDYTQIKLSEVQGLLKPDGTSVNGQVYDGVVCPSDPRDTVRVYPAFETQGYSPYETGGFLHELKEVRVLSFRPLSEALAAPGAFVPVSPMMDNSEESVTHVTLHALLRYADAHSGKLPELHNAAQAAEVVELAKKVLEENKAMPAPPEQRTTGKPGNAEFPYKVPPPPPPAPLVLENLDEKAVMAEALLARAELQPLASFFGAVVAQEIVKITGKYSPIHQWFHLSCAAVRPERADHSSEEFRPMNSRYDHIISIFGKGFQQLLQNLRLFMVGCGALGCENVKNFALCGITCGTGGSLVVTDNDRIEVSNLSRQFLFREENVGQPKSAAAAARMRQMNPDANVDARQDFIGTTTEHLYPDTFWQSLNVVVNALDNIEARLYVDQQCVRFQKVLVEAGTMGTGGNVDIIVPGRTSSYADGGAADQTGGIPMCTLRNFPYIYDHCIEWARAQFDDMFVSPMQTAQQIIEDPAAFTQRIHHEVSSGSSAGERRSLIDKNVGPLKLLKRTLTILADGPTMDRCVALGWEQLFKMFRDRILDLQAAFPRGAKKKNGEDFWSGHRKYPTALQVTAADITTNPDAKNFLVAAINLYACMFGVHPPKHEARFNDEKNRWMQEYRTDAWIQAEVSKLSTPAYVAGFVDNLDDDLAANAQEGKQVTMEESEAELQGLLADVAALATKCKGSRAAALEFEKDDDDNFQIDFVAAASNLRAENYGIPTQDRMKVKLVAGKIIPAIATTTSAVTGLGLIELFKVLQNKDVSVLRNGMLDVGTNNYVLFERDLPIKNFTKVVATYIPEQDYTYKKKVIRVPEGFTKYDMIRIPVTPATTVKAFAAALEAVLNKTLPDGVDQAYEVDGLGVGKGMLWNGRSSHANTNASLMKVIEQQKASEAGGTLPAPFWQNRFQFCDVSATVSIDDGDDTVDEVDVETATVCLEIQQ
The assay can be described thus: Leishmania donovani Ubiquitin Activating Enzyme (LdE1). Format: functional. Particulars: 30 µM.

The target of assay [3] is AMP-activated protein kinase, AMPK (Homo sapiens) (UniProt P54646+O43741+P54619+Q9UGJ0+Q9Y478+Q13131+Q9UGI9). The assay can be described thus: AMP-dependent Kinase enzyme assay. An in vitro enzyme assay that detects ADP turnover that is directly proportional to AMPK activity. This uses naive AMPK that is activated during the assay with MK-8722. Format: functional. Particulars: 30 µM.

Assay [4] concerns the target Sialic acid-binding Ig-like lectin 9 (Homo sapiens) (UniProt Q9Y336). The assay is described as follows: Hs-Siglec9 ALPHAscreen SOP 20170721. As to conditions: 10 µM.
Another assay deals with Trypanosoma cruzi. The assay is described as follows: Trypanosoma cruzi phosphomannomutase and mannose-1-phosphate guanylyltransferase assay. Format: functional. Particulars: 10 µM.
Assay [5] addresses T2, Arginase-2, mitochondrial (Homo sapiens) (UniProt P78540).
T2 sequence (whole entry): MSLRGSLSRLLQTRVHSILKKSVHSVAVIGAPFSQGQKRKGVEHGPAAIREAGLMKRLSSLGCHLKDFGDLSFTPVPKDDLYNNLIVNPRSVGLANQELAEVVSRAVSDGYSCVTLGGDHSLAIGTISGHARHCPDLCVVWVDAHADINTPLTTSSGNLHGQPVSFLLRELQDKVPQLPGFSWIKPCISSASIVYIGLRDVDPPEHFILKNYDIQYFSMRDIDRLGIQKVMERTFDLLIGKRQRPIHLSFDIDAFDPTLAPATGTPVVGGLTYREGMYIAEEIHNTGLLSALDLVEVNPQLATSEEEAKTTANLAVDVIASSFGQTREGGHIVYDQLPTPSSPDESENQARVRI
The assay can be described thus: in vitro enzyme assay to detect the production of urea directly proportional to the activity of Arginase II. Further: in the data most compounds retested in dose-response had high values. As to conditions: 33.3 µM. Format: functional.

Assay [6] addresses T3, Proteasome subunit beta (Trypanosoma cruzi) (UniProt O96673).
T3 sequence (whole entry): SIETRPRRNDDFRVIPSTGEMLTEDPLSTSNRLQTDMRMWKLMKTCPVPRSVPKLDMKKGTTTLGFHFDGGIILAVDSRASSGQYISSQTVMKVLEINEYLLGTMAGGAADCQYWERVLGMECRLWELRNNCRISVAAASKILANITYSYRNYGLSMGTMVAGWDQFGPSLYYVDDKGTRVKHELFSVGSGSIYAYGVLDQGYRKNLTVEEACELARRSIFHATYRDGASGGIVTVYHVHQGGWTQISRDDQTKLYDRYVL
The assay can be described thus: Trypanosoma cruzi proteasome chymotrypsin-like activity (TcProtChymo) assay. Further: in the data most compounds retested in dose-response had high values. As to conditions: 9.37 µM. Format: functional.

The next assay is filed under the species Homo sapiens. The assay is described as follows: To identify inhibition of the IFN signalling (Jak-Stat) pathway via expression of an eGFP reporter gene under the control of an IFN-stimulated response element (ISRE) containing MxA promoter. Format: functional. Particulars: 30 µM.
For assay [7], the target named is T4, Tyrosyl-tRNA synthetase, putative (Trypanosoma cruzi (strain CL Brener)) (UniProt Q4DSP6).
T4 sequence (whole entry): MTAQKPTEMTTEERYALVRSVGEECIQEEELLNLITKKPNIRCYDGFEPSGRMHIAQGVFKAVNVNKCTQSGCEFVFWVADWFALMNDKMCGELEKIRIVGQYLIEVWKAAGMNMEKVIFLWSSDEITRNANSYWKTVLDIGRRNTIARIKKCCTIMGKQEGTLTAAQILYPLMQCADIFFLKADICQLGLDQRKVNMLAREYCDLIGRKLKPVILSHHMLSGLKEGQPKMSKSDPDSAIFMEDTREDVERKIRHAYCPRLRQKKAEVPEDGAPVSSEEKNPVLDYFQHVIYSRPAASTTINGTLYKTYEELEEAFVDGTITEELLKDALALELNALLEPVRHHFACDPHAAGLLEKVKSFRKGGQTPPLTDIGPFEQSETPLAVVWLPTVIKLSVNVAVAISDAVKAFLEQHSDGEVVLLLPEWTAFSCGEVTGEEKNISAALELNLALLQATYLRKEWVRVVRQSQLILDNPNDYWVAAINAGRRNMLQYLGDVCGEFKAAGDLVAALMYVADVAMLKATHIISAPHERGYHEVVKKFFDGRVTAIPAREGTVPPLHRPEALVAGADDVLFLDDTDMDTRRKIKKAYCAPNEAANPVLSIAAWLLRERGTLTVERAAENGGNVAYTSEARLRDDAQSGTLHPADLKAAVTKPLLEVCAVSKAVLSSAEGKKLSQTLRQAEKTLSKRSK
The assay is described as follows: Trypanosoma cruzi tyrosyl tRNA synthetase (TcYRS) _High Tyrosine SOP. Further: in the data most compounds retested in dose-response had high values. Format: functional. Particulars: 30 µM.

In assay [8] the target is T4, Tyrosyl-tRNA synthetase, putative (Trypanosoma cruzi (strain CL Brener)). The assay is described as follows: Trypanosoma cruzi tyrosyl tRNA synthetase (TcYRS) SOP. Format: functional. As to conditions: 30 µM.
In assay [9] the target is Chromo domain-containing protein 1 (Saccharomyces cerevisiae (strain ATCC 204508 / S288c) (Baker's yeast)) (UniProt P32657). The assay is described as follows: ScCHD-1 Enzyme Inhibition Assay. Further: in the data most compounds retested in dose-response had high values. Format: functional. Particulars: 30 µM.
Sequence of Chromo domain-containing protein 1 (Saccharomyces cerevisiae (strain ATCC 204508 / S288c) (Baker's yeast)) (P32657 whole entry, the tested form may be a part): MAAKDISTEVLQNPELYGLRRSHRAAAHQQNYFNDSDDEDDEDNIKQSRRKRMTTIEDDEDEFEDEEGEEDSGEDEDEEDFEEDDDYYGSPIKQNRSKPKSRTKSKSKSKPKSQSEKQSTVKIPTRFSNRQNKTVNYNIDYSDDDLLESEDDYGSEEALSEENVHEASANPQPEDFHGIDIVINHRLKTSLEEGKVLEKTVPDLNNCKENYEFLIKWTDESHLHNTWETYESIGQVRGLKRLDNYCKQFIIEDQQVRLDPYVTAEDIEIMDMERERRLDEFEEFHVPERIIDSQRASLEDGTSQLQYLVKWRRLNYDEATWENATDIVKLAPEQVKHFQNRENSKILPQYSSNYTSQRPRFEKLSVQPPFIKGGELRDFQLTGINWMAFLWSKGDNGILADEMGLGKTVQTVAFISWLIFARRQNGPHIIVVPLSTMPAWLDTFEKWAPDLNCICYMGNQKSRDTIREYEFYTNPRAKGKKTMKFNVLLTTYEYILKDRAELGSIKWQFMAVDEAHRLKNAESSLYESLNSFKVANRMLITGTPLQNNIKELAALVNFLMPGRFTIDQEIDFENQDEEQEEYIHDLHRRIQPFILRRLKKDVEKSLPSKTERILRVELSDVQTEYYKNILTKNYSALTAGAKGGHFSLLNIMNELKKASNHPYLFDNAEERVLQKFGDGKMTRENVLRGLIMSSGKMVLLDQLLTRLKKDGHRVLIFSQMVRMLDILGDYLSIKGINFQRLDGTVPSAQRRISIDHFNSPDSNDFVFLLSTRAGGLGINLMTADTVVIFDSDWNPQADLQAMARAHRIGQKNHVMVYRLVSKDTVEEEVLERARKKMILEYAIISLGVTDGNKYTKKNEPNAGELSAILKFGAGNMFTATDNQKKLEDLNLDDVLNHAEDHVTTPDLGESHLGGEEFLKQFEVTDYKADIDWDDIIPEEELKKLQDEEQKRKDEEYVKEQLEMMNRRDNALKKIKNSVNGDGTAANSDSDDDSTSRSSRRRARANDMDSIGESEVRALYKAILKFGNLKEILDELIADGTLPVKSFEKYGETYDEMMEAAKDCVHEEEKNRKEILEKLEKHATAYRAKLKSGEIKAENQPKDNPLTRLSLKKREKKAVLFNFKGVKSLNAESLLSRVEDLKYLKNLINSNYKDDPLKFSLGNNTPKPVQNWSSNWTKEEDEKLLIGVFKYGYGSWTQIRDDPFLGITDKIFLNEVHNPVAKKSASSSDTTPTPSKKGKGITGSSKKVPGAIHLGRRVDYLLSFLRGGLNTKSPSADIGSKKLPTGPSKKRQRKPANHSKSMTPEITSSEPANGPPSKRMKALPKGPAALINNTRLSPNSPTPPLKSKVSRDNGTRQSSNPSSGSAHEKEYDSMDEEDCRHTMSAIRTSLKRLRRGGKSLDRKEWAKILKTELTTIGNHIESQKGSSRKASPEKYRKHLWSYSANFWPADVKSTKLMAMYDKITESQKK

Sequence of Protein translocase subunit SecA (Escherichia coli (strain K12)) (P10408 whole entry): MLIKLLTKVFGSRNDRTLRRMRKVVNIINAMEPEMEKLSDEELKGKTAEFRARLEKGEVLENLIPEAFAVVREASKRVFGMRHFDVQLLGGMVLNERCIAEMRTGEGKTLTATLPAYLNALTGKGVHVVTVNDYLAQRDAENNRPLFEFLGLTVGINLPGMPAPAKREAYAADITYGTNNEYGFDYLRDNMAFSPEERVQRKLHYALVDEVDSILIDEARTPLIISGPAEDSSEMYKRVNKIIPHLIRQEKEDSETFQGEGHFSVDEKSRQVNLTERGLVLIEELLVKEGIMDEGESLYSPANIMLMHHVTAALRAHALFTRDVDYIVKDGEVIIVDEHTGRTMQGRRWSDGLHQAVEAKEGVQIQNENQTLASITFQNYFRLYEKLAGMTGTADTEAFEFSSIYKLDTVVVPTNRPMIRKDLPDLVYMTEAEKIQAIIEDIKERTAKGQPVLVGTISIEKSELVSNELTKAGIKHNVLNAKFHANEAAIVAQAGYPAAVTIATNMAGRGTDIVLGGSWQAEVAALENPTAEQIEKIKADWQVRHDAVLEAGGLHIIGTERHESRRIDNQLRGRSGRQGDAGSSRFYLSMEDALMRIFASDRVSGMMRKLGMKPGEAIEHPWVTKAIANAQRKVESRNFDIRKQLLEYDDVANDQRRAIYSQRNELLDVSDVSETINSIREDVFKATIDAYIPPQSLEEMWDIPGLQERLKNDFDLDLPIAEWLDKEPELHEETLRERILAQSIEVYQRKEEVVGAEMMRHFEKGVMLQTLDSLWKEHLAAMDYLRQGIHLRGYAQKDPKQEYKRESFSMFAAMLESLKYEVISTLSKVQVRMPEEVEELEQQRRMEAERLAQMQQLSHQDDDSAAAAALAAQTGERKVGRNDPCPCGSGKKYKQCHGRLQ
Sequence of Sialic acid-binding Ig-like lectin 9 (Homo sapiens) (Q9Y336 whole entry): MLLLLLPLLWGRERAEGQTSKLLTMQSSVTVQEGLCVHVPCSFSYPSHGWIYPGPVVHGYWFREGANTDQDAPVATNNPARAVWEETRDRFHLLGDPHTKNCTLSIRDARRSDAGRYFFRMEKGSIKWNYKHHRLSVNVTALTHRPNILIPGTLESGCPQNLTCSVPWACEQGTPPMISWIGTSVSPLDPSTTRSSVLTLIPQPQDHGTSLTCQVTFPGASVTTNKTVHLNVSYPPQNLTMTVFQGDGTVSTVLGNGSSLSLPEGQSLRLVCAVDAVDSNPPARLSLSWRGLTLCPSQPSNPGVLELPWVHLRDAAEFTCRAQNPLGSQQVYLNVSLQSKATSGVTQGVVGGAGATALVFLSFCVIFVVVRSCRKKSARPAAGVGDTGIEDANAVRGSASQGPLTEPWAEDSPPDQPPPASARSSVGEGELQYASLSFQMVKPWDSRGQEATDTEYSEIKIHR

In the case of `CC(C)(C)NC(=O)C1CSCN1S(=O)(=O)c1ccc(F)cc1` (stereo not drawn), the Percent Effect in [1] is -1.95%; in assay [2], 6.33%; in [3], 3.86%; in assay [4] it was -0.312%; with Trypanosoma cruzi it was -4%; in assay [5], -4.52%. For the same molecule, the Percent Effect in assay [6] was 15.4%; in the assay listed under Homo sapiens, 21.8%; in assay [7] it was 7.29%; in assay [8] it was 20.2%; in [9] it was -14.6%.
On to `CC1CCN(CCNC(=O)c2cncnc2C(C)C)CC1`, for which the Percent Effect is 0.314% in assay [1]; 4.17% in assay [2]; -2.65% in assay [3]; -7.34% in [4]; -5.34% with Trypanosoma cruzi; 2.21% in [5]. Besides, the Percent Effect in [6] was 11.1%; in the assay listed under Homo sapiens, 0.616%; in assay [7], 1.05%; in [8], 5.13%; in assay [9], -2.34%.
In the case of `CCOc1ncccc1NC(=O)N1CCN(c2cccc(C)c2C)CC1`, the Percent Effect in assay [1] is -0.972%; in assay [2] it was 10.8%; in assay [3], 2.83%; in assay [4], -3.7%; in the assay on Trypanosoma cruzi, -10.1%; in [5], 5.36%. Also, the Percent Effect is 4.49% in [6]; 15.3% in the assay filed under Homo sapiens; 3.96% in [7]; 13.4% in assay [8]; 1.36% in assay [9].
As to `COc1ccccc1CC1CCCN(CC(=O)N2CCOCC2)C1` (stereo not drawn), the Percent Effect in assay [1] was -0.695%; in assay [2], -7.79%; in assay [3], 1.77%; in assay [4], 6.99%; in the assay on Trypanosoma cruzi it was 1.08%; in assay [5], 2.32%. In addition, the Percent Effect in assay [6] is -1.54%; in the assay listed under Homo sapiens, 2.85%; in assay [7], -1.91%; in assay [8], 0%; in assay [9], -10%.
In the case of `Cc1cc(CN(C)C(=O)NC2CCS(=O)(=O)C2)no1` (stereo not drawn), the Percent Effect in assay [1] is -1.09%; in assay [2], 13%; in assay [3] it was -2.73%; in assay [4], -9.19%; in the assay on Trypanosoma cruzi, 6.37%; in assay [5], 6.11%. Moreover, the Percent Effect is 11.2% in assay [6]; 6.33% in the assay filed under Homo sapiens; 4.76% in [7]; 18.8% in [8]; -18.4% in assay [9].
`Cc1cn2nc(N3CCCC3Cn3nc(C)cc3C)sc2n1` (stereo not drawn): the Percent Effect in [1] is -2.86%; in assay [2], 6.33%; in assay [3], 3.5%; in assay [4], 0.585%; in the assay on Trypanosoma cruzi, 1.74%; in assay [5], -0.645%. Also, the Percent Effect in [6] was 9.43%; in the assay listed under Homo sapiens, 19.6%; in assay [7] it was 4.17%; in assay [8], 7.59%; in assay [9], -20%.
Take `O=C(NCCCO)Nc1cccc(Cl)c1F`: the Percent Effect in assay [1] was -3.09%; in assay [2] it was 12.5%; in [3], -6.85%; in assay [4], 11.1%; with Trypanosoma cruzi, 4.96%; in assay [5] it was 11%. The Percent Effect was 8.25% in assay [6]; -2.91% in the assay listed under Homo sapiens; 3.16% in [7]; 5.13% in assay [8]; -4.47% in [9].
Regarding `COCc1cccc(C(=O)N2CCCCC2c2nccs2)c1` (stereo not drawn), the Percent Effect in assay [1] was -2.42%; in [2] it was -2.7%; in [3] it was -6.81%; in [4] it was -4.58%; with Trypanosoma cruzi it was 5.75%; in assay [5], 2.81%. Also, the Percent Effect in [6] is 7.75%; in the assay listed under Homo sapiens it was -4.26%; in assay [7] it was 3.45%; in assay [8] it was 3.7%; in assay [9], -4.87%.
